# Compound activity (PubChem)
# CF NFkB inh = inhibitors of PAF-induced NF-kB signaling, primary screen, cell-based, GFP fluorescence, uHTS | KKLEB NF-kB-GFP reporter, GFP fluorescence overnight | inhibition, % at 5 µM | actives 0.86% (n = 360,000) | AID 588850, 2011;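 active = at least 50% inhibition at 5 µM, scaled per plate between neutral and stimulator controls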;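 also: PAF is a Pseudomonas aeruginosa culture filtrate used as stimulus; plate controls were PAF-stimulated DMSO wells for no effect and unstimulated DMSO wells for full effect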
# KKLEB tox = cytotoxicity in KKLEB CF airway cells, primary screen, cytotoxicity control for CF NF-kB inhibitor project, cell-based, uHTS, fluorescence assay plates; actives 0.36% (n = 360,000); KKLEB CF airway cells viability, ATPlite luminescence, overnight; stronger effect = lower value; cells stimulated with P. aeruginosa culture filtrate; activity change (cytotoxicity), % at 5 µM; AID 602141, 2011;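 active = corrected activity change at or below -50% at 5 µM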
# HIF-2a inh = HIF-2a reporter inhibitors, primary screen, luminescence, 786-0 RCC cells | 786-0 RCC cells HIF-2a reporter, luciferase luminescence, overnight | inhibition, % at 18.8 µM | actives 0.72% (n = 360,000) | AID 624352, 2012;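 active = inhibition of the luminescence signal of 40% or more relative to plate controls, in a single-dose primary screen at 18.75 µM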
# Peg3 promoter = Peg3 promoter-driven luciferase inhibitors, primary screen, cell-based, HeLa, luciferase luminescence. HeLa PEG-Prom luciferase reporter, overnight. inhibition, % at 20 µM. actives 1.7% (n = 360,000);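 active = inhibition of at least 50% at 20 µM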
# TWEAK-Fn14 inh = inhibitors of TWEAK-Fn14 signaling, primary screen, luciferase reporter cells, uHTS; TWEAK-stimulated Fn14 reporter cells, luciferase luminescence, 8 h; inhibition, % at 10 µM; actives 2% (n = 360,000); in the data active = inhibition above about 50%
# TROY signal inh = inhibitors of TROY-driven NF-kB signaling, primary screen, Q293 LMP1-TROYcd cells, NF-kB luciferase, uHTS. AID 1347056, 2019. actives 0.98% (n = 360,000). Q293 LMP1-TROYcd NF-kB luciferase reporter, 4 h. inhibition, % at 10 µM;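 active = compounds whose plate-normalised and pattern-corrected inhibition of the luciferase reporter signal at the single screening dose is 50% or more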
# * = called active by the depositor; . = no result shown. A selection: hits, their analogues and other compounds. The true share with any hit is near 4%.
SMILES,CF NFkB inh,KKLEB tox,HIF-2a inh,Peg3 promoter,TWEAK-Fn14 inh,TROY signal inh
Cc1ccnc(NC(=O)Nc2ccc3c(c2)N(C)C(=O)CS3)c1,23,23,-271,-117,52*,-13
COCCCn1c(SCC(=O)Nc2ccc3c(c2)OCCO3)nnc1-c1ccoc1C,0,7,19,-22,64*,16
COc1cccc(C(=O)Nc2cc(OC)ccc2NC(=O)c2ccco2)c1,-9,-7,6,12,56*,-26
S=c1[nH]nc(-c2ccncc2)n1/N=C/C=C/c1ccccc1,24,-8,17,-10,41,18
COc1ccc(NC(=O)CN2C(=O)/C(=C3\SC(=S)N(C4CCS(=O)(=O)C4)C3=O)c3ccccc32)cc1 (configuration not stated),39,1,14,38,28,7
Cc1ccnc(Nc2nc3ccccc3o2)n1,10,-21,-9,-4,80*,31
COc1cc2c(c3oc(-c4ccccc4)cc(=O)c13)C=CC(C)(C)O2,10,-3,8,34,64*,19
CC1=NN(C(N)=S)C(=O)C1N=Nc1cccc(C(=O)O)c1 (configuration not stated),0,4,46*,28,6,3
COc1cccc(NC(=O)c2cc(-c3ccccn3)nc3ccccc23)c1,-25,6,-28,22,7,-10
CCCc1ccc(-c2cc(C(=O)N/N=C/c3ccc([N+](=O)[O-])o3)c3ccccc3n2)cc1,-4,-51*,-109,-121,32,-20
O=C(CCN1C(=O)c2ccccc2C1=O)Nc1ccc(-c2nc3ccccc3o2)cc1,-8,6,-70,-168,-25,-21
N#Cc1ccc(Cl)cc1NC(=O)CN1C(=O)C(=O)N(CCC2=CCCCC2)C1=O,-15,-1,13,1,-22,3
O=C1CCCN1CCCNc1ccc2nnc(CCC(=O)N3CCN(c4ccccc4)CC3)n2n1,-6,-2,4,-1,-6,0
S=C(NCCCc1cnc[nH]1)NCCCN(Cc1ccc(Cl)cc1)c1ccc(Br)cn1,17,-3,-11,94*,-5,-3
COc1ccc(-c2cc3nc(NCc4ccc(C)cc4C)n(C)c(=O)c3s2)cc1OC,30,-22,-1,4,76*,26
O=S(=O)(Nc1ccc2c(c1)OCCO2)c1cccc(F)c1,4,2,16,9,52*,40
O=[N+]([O-])c1ccc2oc(/C=C/c3ccc(O)cc3)nc2c1,-21,-6,-330,-294,-35,-18
CC1=C(C(=O)Nc2ccccc2)C(c2ccc(C)cc2)N=C(Nc2nc3ccccc3o2)N1 (configuration not stated),1,-17,2,77*,-58,8
O=C(Nc1ccsc1C(=O)O)c1cccc(Oc2ccccc2)c1,-14,-6,-98,-181,53*,53*
COC(=O)c1nn(-c2nc(-c3ccc(OC)c(OC)c3)cc(C(F)(F)F)n2)cc1[N+](=O)[O-],1,-12,11,4,-34,-17
CCCN(C(=O)CSc1ncccn1)C1CCS(=O)(=O)C1 (configuration not stated),15,0,7,0,0,-4
COc1ccc(CCn2c(=S)[nH]c3cc(C(=O)NCc4ccco4)ccc3c2=O)cc1OC,12,-10,17,51*,52*,16
Oc1cc2c(cc1O)[C@@H](c1ccccc1)CNCC2,31,-24,-3,-14,-4,10
COc1ccc(C(=O)NCCc2nnc3ccc(SCC(=O)Nc4ccccc4)nn23)cc1,-9,-5,19,16,-10,5
NC1=NC(=O)C(Cc2ccc(OC(F)(F)F)cc2)S1 (configuration not stated),-2,7,5,-1,20,0
SMILES,CF NFkB inh,KKLEB tox,HIF-2a inh,Peg3 promoter,TWEAK-Fn14 inh,TROY signal inh
Cc1cccc2nc(CSc3nc4[nH]ncc4c(=O)n3-c3ccccc3Cl)cc(=O)n12,17,-11,22,-43,12,10
C=CCN1C(=O)/C(=C\C(C)=C\c2ccccc2)SC1=S,6,4,-1,-6,-10,7
CCN(CC)C(=O)CSc1n[nH]c(=S)n1N,-6,0,11,-5,84*,7
O=C(Nc1ccc(/C=C/c2nc3ccccc3o2)cc1)c1c(F)cccc1F,1,-3,-151,-209,38,59*
CCCCc1ccc(C2C3=C(CC(C)(C)CC3=O)NC3=C2C(=O)c2ccccc23)cc1 (configuration not stated),17,-25,19,43,57*,33
CCc1cc2c(=O)c(-c3ccc4c(c3)OCCO4)coc2c(CN2CCCCC2C)c1O (configuration not stated),18,-31,-111,-78,31,72*
COc1ccccc1-n1c(SCC(=O)NC(C)(C)C)nc(O)c(Cc2ccccc2)c1=O,-20,6,14,6,1,8
CN1CCN(c2ncnc3c2[nH]c2ccc(F)cc23)CC1,-20,3,6,27,-24,3
CON(C)C(=O)CC(CN(Cc1ccccc1)C(=O)OC(C)(C)C)c1ccc(Cl)cc1 (configuration not stated),28,-22,-4,17,-3,8
Cc1nonc1OCCNc1ccc([N+](=O)[O-])cc1[N+](=O)[O-],0,0,4,65*,2,7
Cc1cc(N2CCOCC2)n2ncc(-c3ccc(Cl)cc3)c2n1,3,-8,-102,-167,82*,79*
CCc1cccc2c(N=O)c(O)[nH]c12,12,1,4,-6,-2,-2
Cc1ccnc(NC(=O)c2ccc3c(c2)OCO3)c1,1,-6,-88,-127,55*,15
CCOC(=O)c1cc(-c2ccccc2)sc1NC(=O)COC(=O)c1cccc(S(N)(=O)=O)c1,18,-28,-2,87*,-21,1
CCCCc1ccc(NC(=O)N2CCN(c3cc(C)nc4ccccc34)CC2)c(C)c1,15,-5,15,60*,10,19
